About 79,000 compounds went through this panel and 15% of them were active in at least one assay; those are over-represented in the sample as a whole. Rule as the data show it: active = growth inhibition above about 70%; inactive = the rest.
Assays:
[1] = NCI Yeast Anticancer Drug Screen. Data for the rad50 strain (AID 155);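 also: 0% = growth of vehicle-only cultures of the same strain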; conditions: S. cerevisiae rad50 strain growth inhibition; at 50.0 µM; active compounds read high
In short: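 Relative growth inhibition (compound vs vehicle) was measured in yeast with a defined repair-gene alteration.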

[2] = NCI Yeast Anticancer Drug Screen. Data for the mec2-1 strain (AID 157); conditions: S. cerevisiae mec2-1 strain, at 50.0 µM, active compounds read high
In short: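 Each compound was tested on mec2-1 yeast, a strain altered in DNA damage repair or cell cycle control. Growth inhibition is reported relative to vehicle.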

[3] = NCI Yeast Anticancer Drug Screen. Data for the sgs1 mgt1 strain (AID 161);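 also: 0% = growth of cultures given vehicle only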; conditions: S. cerevisiae sgs1 mgt1 strain, at 50.0 µM, active compounds read high
In short: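 Mutant yeast exposed to compound; growth scored against vehicle-only wells.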

[4] = NCI Yeast Anticancer Drug Screen. Data for the cln2 rad14 strain (AID 165);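 also: 0% = growth equal to vehicle treated cultures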; conditions: S. cerevisiae cln2 rad14 strain, at 50.0 µM, active compounds read high
In short: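 Test compounds were added to cln2 rad14 yeast cultures; inhibition of growth was then determined by comparison with vehicle treatment.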

[5] = NCI Yeast Anticancer Drug Screen. Data for the bub3 strain (AID 167); conditions: S. cerevisiae bub3 mutant strain, at 50.0 µM, active compounds read high
In short: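 Screening used yeast with an engineered genetic alteration affecting cell cycle control. Compound-exposed cultures were compared with vehicle cultures, and reduced growth was taken as inhibition.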

[6] = NCI Yeast Anticancer Drug Screen. Data for the mlh1 rad18 strain (AID 175); conditions: S. cerevisiae mlh1 rad18 strain growth inhibition; at 50.0 µM; active compounds read high
In short: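 Inhibition values reflect reduced growth of mutant yeast versus vehicle-treated controls following compound exposure; the mutations affect DNA damage repair.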

Measured: growth inhibition

CC(=O)NC(c1ccccc1)(c1ccccc1)c1ccccc1
inactive: [1] 12.1% | [2] 8.15% | [3] 14.8% | [4] 5.2% | [5] 31.1% | [6] 19.5%

Cc1cc(=O)n2c(n1)Nc1ccccc1C2
inactive: [1] 22.5% | [2] -26% | [3] 2.75% | [4] 1.65% | [5] 46.4% | [6] 6.8%

COc1ccc(N=C2C(=Nc3ccc(OC)cc3)N(c3ccccc3[N+](=O)[O-])C(=S)N2c2ccc(OC)cc2)cc1
inactive: [1] 3.6% | [2] -24% | [3] 10.7% | [4] -49.5% | [5] -1.35% | [6] -10.9%

CCOC(=O)/C(C)=C(/O)C(=O)OCC
inactive: [1] -45.2% | [2] -56.3% | [3] -22% | [4] -7.05% | [5] -40.2% | [6] -27.9%

N=c1c2c(ncn1N)CCN(Cc1ccccc1)C2
inactive: [1] -8.55% | [2] 7.35% | [3] -11.4% | [4] -71.8% | [5] -6% | [6] -32.8%

CCOC(=O)Nc1ccc([N+](=O)[O-])c2c1C(=O)c1ccccc1-2
inactive: [1] -9.55% | [2] 2.9% | [3] -8.6% | [4] -10.7% | [5] -21.6% | [6] -19.5%

CCOc1ccccc1NCN1C(=O)c2ccccc2C1=O
inactive: [1] -38.9% | [2] -35.1% | [3] -12.2% | [4] -8.65% | [5] -18.3% | [6] -20.1%

COC(SC)(C(=O)O)c1cc(-c2c(Cl)cccc2Cl)no1 (stereo unspecified)
inactive: [1] -5.4% | [2] -6.8% | [3] -9.35% | [4] -11.4% | [5] 12.2% | [6] -1%

C=CCNC(=O)CCCCCCCC1C(CCCCCCCC)C2(Cl)C(Cl)=C(Cl)C1(Cl)C2(Cl)Cl (stereo unspecified)
inactive: [1] 23.6% | [2] -4.6% | [3] 18.2% | [4] -12.2% | [5] 1.75% | [6] 17.8%

Cc1nc2c(=O)[nH]c(=S)[nH]c2[nH]c1=O
inactive: [1] -15.2% | [2] -28% | [3] -2.1% | [4] 12.5% | [5] -1.3% | [6] -1%

O=C1OC(c2ccccc2Cl)Sc2ccccc21 (stereo unspecified)
inactive: [1] -3.25% | [2] 25.1% | [3] 20.1% | [4] -30.7% | [5] 55.8% | [6] 32.8%

O=C(Nc1nc(=S)[nH][nH]1)C(=O)C1C(=O)Nc2ccccc2S1=O (stereo unspecified)
inactive: [1] 3.45% | [2] -10.8% | [3] -4.2% | [4] 4% | [5] -20.9% | [6] -0.6%

Cc1cc([N+](=O)[O-])ccn1
inactive: [1] -15.2% | [2] 1.1% | [3] -18.1% | [4] -4.5% | [5] -6.15% | [6] -9.9%

O=C(O)c1c(-c2ccccc2)c(=O)[nH]c2ccccc12
inactive: [1] -6.8% | [2] 4.05% | [3] -36.8% | [4] 17.1% | [5] 13.2% | [6] 11.1%

COc1ccc(N(N=Nc2ccccc2)C(C)=O)cc1
inactive: [1] -2.05% | [2] 2% | [3] 30.9% | [4] -4.75% | [5] -16.7% | [6] 11.9%

O=C1CCCCC1CO (stereo unspecified)
inactive: [1] -0.1% | [2] 1.5% | [3] -0.65% | [4] -5.5% | [5] 1.4% | [6] 2.3%

CCCCCCCCCCCCCCCCC[CH2][Sn]([Cl])([CH2]CCCCCCCCCCCCCCCCC)[CH2]CCCCCCCCCCCCCCCCC
inactive: [1] 9.15% | [2] -1.2% | [3] -16.7% | [4] -2.55% | [5] -2.1% | [6] -13.7%

CCOC(=O)C(C)Oc1ccc(Cl)cc1 (stereo unspecified)
inactive: [1] -7.85% | [2] -14.9% | [3] -13.1% | [4] -44.1% | [5] -6.3% | [6] 1.8%

Nc1nnc2nc(CC(=O)c3ccc(F)cc3)c(CC(=O)c3ccc(F)cc3)nn12
inactive: [1] -3.6% | [2] 30.3% | [3] 6.6% | [4] -2.7% | [5] 1.2% | [6] 6.7%

Cc1cc(N=Nc2ccc(N(C)C)cc2)ccn1
inactive: [1] 21.6% | [2] 7.2% | [3] 6.1% | [4] -52.8% | [5] 13.7% | [6] 0.9%

O=C(Nc1ccccc1)OCC(CN1CCCCC1)OC(=O)Nc1ccccc1 (stereo unspecified)
inactive: [1] -35.7% | [2] -38% | [3] -13.8% | [4] 5.55% | [5] -23.8% | [6] -37.1%

Reference: PubChem BioAssay (NCI)
